TDP1 block – inhibitors of human tyrosyl-DNA phosphodiesterase TDP1 | Q9NUW8 | AID 485290 | Potency, µM (highest dose often 130 µM), for the others: at the highest dose activity change, negative = inhibition, hits mostly inhibitors | recombinant TDP1, AlphaScreen DNA substrate cleavage | 0.28% of 350,000 active; also: potency is read from the fitted curve at half-maximal effect; % is scaled to controls: 0 for no effect and ±100 for the full control effect; nearly all actives have a fitted effect of over 40% in size
Target sequence (Q9NUW8 whole entry, looked up): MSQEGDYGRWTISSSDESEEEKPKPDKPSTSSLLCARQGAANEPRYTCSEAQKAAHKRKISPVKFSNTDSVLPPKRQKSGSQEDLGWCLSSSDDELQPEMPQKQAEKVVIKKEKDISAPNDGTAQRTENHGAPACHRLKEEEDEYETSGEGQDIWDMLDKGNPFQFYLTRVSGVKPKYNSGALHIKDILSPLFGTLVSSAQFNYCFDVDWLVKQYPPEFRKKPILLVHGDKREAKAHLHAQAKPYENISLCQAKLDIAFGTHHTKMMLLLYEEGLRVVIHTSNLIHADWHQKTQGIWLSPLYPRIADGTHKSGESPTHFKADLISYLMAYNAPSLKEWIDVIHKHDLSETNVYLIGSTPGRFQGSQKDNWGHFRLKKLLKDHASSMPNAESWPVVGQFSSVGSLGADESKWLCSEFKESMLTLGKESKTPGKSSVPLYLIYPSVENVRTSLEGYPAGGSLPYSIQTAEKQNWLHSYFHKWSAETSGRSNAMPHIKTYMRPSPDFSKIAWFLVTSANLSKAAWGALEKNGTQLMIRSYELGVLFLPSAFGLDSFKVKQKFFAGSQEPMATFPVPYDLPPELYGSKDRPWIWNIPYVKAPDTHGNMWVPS
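Recombinant human Tdp1 (E. coli-expressed, 1 nM final) preincubated with compounds 15 min at room temperature, then 5'-biotin/3'-phosphotyrosine-FITC DNA substrate (15 nM final) added for 5 min. AlphaScreen beads (10 ug/ml final) added 10 min; cleavage lowers signal.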
IL-1B inflam inh – blocks inflammasome-driven IL-1 beta release | AID 743279 | 4.7% of 360,000 active | activity change, % at 57.5 µM | THP-1 LPS/ATP IL-1B secretion, AlphaLISA, 16 h; hits give low values; in the data active = activity change below about -50%; inconclusive = mostly about -30% to -49%; also: % is scaled to controls: 0 for no effect and ±100 for the full control effect
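THP-1 cells pretreated 1 hr with compounds (up to 57.5 uM final), then stimulated with LPS (250 ng/mL final) plus ATP (1.25 mM final); secreted IL-1B measured by AlphaLISA after 16 hr, decreased signal indicating inhibition.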
TDP1 cell CPT – growth inhibition of DT40 Tdp1-/-;hTDP1 cells with camptothecin (screen for TDP1 inhibitors); Potency, µM (doses to about 46.2 µM), for the others: at the top dose activity change, negative = growth inhibition, actives largely listed as inhibitors; 12% of 420,000 active; chicken DT40 Tdp1-/-;hTDP1 cells + 20 nM CPT, ATP luminescence, 48 h; also: potency is read from the fitted curve at half-maximal effect; % is scaled to controls: 0 for no effect and ±100 for the full control effect; nearly all actives have a fitted effect of over 55% in size
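Chicken DT40 Tdp1-/- cells stably complemented with human TDP1 were seeded at 400 cells/well in medium containing 20 nM camptothecin, exposed to pin-transferred compounds, and grown at 37 °C for at least 48 hr. Viability was read as ATP luminescence.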
HepG2 tox – kills HepG2 cells in TGF-b inhibitor counter-screen | HepG2 CAGA-GFP viability, ATP luminescence, 18 h | Potency, µM (titrated, usually from 46.1 µM), for inactives: at the top dose activity change, negative = cytotoxicity, most hits filed as cytotoxic | 0.76% of 410,000 active | AID 588856; also: potency is read from the fitted curve at half-maximal effect
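CellTiter-Glo luminescence gave cytotoxicity after 18 hours at 37 degrees C. The cells were HepG2 CAGA-GFP in 1% FBS DMEM, stimulated with 500 pg/mL TGF-beta after compound addition. %Activity was normalised to no-cell wells (complete cell-killing) and DMSO (no toxicity), and curves were fitted and classified.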
TDP1 cell noCPT – qHTS for Inhibitors of human tyrosyl-DNA phosphodiesterase 1 (TDP1): qHTS in cells in absence of CPT. DT40 Tdp1-/- hTDP1 cells, no CPT, ATP luminescence, 48 h. Potency, µM (titrated, usually from 46.2 µM), for the others: at the highest dose activity change, negative = growth inhibition, hits mostly inhibitors. 15% of 420,000 active. AID 686978, 2013; also: potency is read from the fitted curve at half-maximal effect; % is scaled to controls: 0 for no effect and ±100 for the full control effect; nearly all actives have a fitted effect of over 55% in size
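A cellular qHTS used chicken DT40 cells lacking endogenous Tdp1 but carrying stably transfected human TDP1. Compounds were applied without camptothecin, and cell growth kinetics were judged by ATP-dependent luminescence after ≥48 hr.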
TGFb SMAD3 inh – TGF-b pathway inhibition | Potency, µM (top dose mostly 46.1 µM), for inactives: top-dose activity, negative = inhibition, usual class: inhibitors | AID 588855 | HepG2 CAGA-GFP TGF-b/SMAD3 reporter, GFP fluorescence, 18 h; TGF-beta stimulated, 500 pg/mL final | 1.2% of 410,000 active; also: potency is read from the fitted curve at half-maximal effect; % is scaled to controls: 0 for no effect and ±100 for the full control effect; nearly all actives have a fitted effect of over 65% in size
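First, reporter cells (HEPG2 CAGA-GFP) rested 2 h at 37 degrees C. Next, compounds were pinned in and TGF-beta added to 500 pg/mL final. After 18 h, GFP was imaged per cell and summed per well.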
An asterisk follows results filed as active; [ ] = remark or other dose. Hits are enriched below; roughly 18% of the tested compounds scored in any of these assays. Unless noted, calls follow the shape of the dose curve; as a rule, active = well fitted curve in the direction sought with a large enough effect; inconclusive = small, poorly fitted or top-dose-only effect, or another doubt; inactive = no such curve, though single readings can be large; an effect the other way counts as inactive or inconclusive.

For Cc1ccc2c(=O)[nH]c(Cc3ccccc3C(=O)O)nc2c1 the results were IL-1B inflam inh -7.0, TDP1 cell CPT inconclusive, HepG2 tox 19.4%, TDP1 cell noCPT 18.4µM* and TGFb SMAD3 inh 0.0%.
`CC(Sc1nnc(NC2CC2)s1)C(=O)Nc1ccc(N2CCOCC2)cc1` (centres undefined) gave TDP1 block -6.2%, IL-1B inflam inh -10.1, TDP1 cell CPT 2.6%, HepG2 tox -4.4%, TDP1 cell noCPT -20.1% and TGFb SMAD3 inh 0.9%.
COc1ccc(CNC(=O)CN2C(=O)NC3(CCCc4sccc43)C2=O)cc1OC (centres undefined) was read as TDP1 block 1.3%, IL-1B inflam inh 8.5, TDP1 cell CPT -6.4%, HepG2 tox -9.2%, TDP1 cell noCPT -6.3% and TGFb SMAD3 inh -1.9%.
For COc1cc(NC(=O)c2cccc3c(-c4cnn(C)c4)coc23)cc(OC)c1OC the results were IL-1B inflam inh -75.3*, TDP1 cell CPT 4.61µM*, HepG2 tox 36.1%, TDP1 cell noCPT 3.26µM* and TGFb SMAD3 inh 48.6%.
`CC(=O)c1c(C)nc2sc3c(=N)n(N)cnc3c2c1-c1ccc(Cl)cc1` gave TDP1 block 7.6%, IL-1B inflam inh 27.8, TDP1 cell CPT -11.0%, HepG2 tox -31.9%, TDP1 cell noCPT inconclusive and TGFb SMAD3 inh -14.5%.
For Cc1noc(C)c1NC(=O)N(C)C[C@@H]1OCc2cnnn2CCCC(=O)N([C@@H](C)CO)C[C@@H]1C the results were IL-1B inflam inh -19.6, TDP1 cell CPT -9.1%, HepG2 tox -30.5%, TDP1 cell noCPT 0.4% and TGFb SMAD3 inh -6.9%.
For CCn1c2ccccc2c2cc(/C=N/NC(=O)c3cc(O)cc(O)c3)ccc21 the results were TDP1 block -3.0%, IL-1B inflam inh -105.9*, TDP1 cell CPT -21.9%, HepG2 tox -51.6%, TDP1 cell noCPT inconclusive and TGFb SMAD3 inh 15.8µM*.
COc1cc(NC(=O)Cn2nc(C(F)(F)F)c3c2CCCC3)c(OC)cc1Cl was read as TDP1 block -1.1%, TDP1 cell CPT 20.6µM*, HepG2 tox -41.8%, TDP1 cell noCPT 16.4µM* and TGFb SMAD3 inh inconclusive.
`Cc1ccc(NC(=O)CSCC(=O)Nc2cc(S(=O)(=O)N3CCOCC3)ccc2OC(C)C)cc1` gave IL-1B inflam inh -7.3, TDP1 cell CPT inconclusive, HepG2 tox -1.6%, TDP1 cell noCPT inconclusive and TGFb SMAD3 inh -6.5%.
`COc1ccc2nc(-c3ccc(N(C)C)cc3)sc2c1` gave TDP1 block 4.4%.
For CCOc1ncccc1C(=O)Nc1ccc(C)c(S(=O)(=O)N2CCCCCC2)c1 the results were TDP1 block -4.7%, IL-1B inflam inh -4.5, TDP1 cell CPT 18.4µM*, HepG2 tox -51.4%, TDP1 cell noCPT inconclusive and TGFb SMAD3 inh -27.2%.
For Cc1ccc(NC(=O)C(C)c2ccc([N+](=O)[O-])cc2)cc1Cl (centres undefined) the results were TDP1 block 3.2%, IL-1B inflam inh -104.0*, TDP1 cell CPT inconclusive, HepG2 tox -0.4%, TDP1 cell noCPT inconclusive and TGFb SMAD3 inh inconclusive.
Screening COc1ccc(C)c2sc(=NC(=O)c3ccccc3)n(C)c12 returned TDP1 block 2.2%, IL-1B inflam inh 51.7, TDP1 cell CPT inconclusive, HepG2 tox -12.0%, TDP1 cell noCPT 20.6µM* and TGFb SMAD3 inh -7.7%.
For CC(C)(C)n1ncc2c(=O)n(CC(=O)c3ccc(Cl)cc3)cnc21 the results were TDP1 block 0.5%, IL-1B inflam inh -8.9, TDP1 cell CPT 23.1µM*, HepG2 tox -24.9%, TDP1 cell noCPT 23.1µM* and TGFb SMAD3 inh -3.3%.
CCCc1c(C)nc2c(OC)cccc2c1SCC(=O)O was read as TDP1 block -2.5%, IL-1B inflam inh 2.9, TDP1 cell CPT 2.7%, HepG2 tox -16.3%, TDP1 cell noCPT -12.7% and TGFb SMAD3 inh -4.5%.
Screening Cc1cccc(Cl)c1NC(=S)NN returned IL-1B inflam inh -7.6, TDP1 cell CPT inconclusive, HepG2 tox -56.1%, TDP1 cell noCPT 13µM* and TGFb SMAD3 inh -12.7%.
`COc1ccc(NC(=O)N2CCN(C(=O)C(Cc3ccc(F)cc3)NC(C)=O)CC2)cc1` (centres undefined) gave TDP1 block -1.2%, IL-1B inflam inh -9.6, TDP1 cell CPT -2.7%, HepG2 tox 22.3%, TDP1 cell noCPT 2.4% and TGFb SMAD3 inh -1.5%.
Screening CCC(Sc1ncnc2sc(C)c(C)c12)C(=O)OC (centres undefined) returned TDP1 block -4.7%, IL-1B inflam inh 20.7, TDP1 cell CPT -11.4%, HepG2 tox 3.8%, TDP1 cell noCPT -24.0% and TGFb SMAD3 inh -8.6%.
`CCOC(=O)C1=C[C@@H](CC)N(S(=O)(=O)c2ccc(C)cc2)[C@H]1c1cccc(Cl)c1` gave IL-1B inflam inh 2.3, TDP1 cell CPT inconclusive, HepG2 tox -37.0%, TDP1 cell noCPT 20.6µM* and TGFb SMAD3 inh inconclusive.
Screening CC1(C)CC2CC(C)(CN2S(=O)(=O)c2ccccc2[N+](=O)[O-])C1 (centres undefined) returned TDP1 block 0.6%, IL-1B inflam inh -4.5, TDP1 cell CPT 20.6µM*, HepG2 tox -29.0%, TDP1 cell noCPT 20.6µM* and TGFb SMAD3 inh inconclusive.
Screening CN1CCN(S(=O)(=O)c2ccc(SCCOc3ccc(Cl)cc3)nc2)CC1 returned TDP1 block 6.2%, IL-1B inflam inh inconclusive, TDP1 cell CPT -89.1%, HepG2 tox -15.3%, TDP1 cell noCPT 16.4µM* and TGFb SMAD3 inh inconclusive.
CCOC(=O)C1CCN(C(c2ccc(SC)cc2)c2c(O)cc(C)n(Cc3ccco3)c2=O)CC1 (centres undefined) was read as TDP1 block 5.4%, TDP1 cell CPT -10.4%, HepG2 tox -5.3%, TDP1 cell noCPT -22.5% and TGFb SMAD3 inh 24.6%.
Cc1ccn2c(CN3CCOCC3)c(-c3ccccc3)nc2c1 was read as TDP1 block 0.0%, IL-1B inflam inh inconclusive, TDP1 cell CPT -28.7%, HepG2 tox 0.2%, TDP1 cell noCPT inconclusive and TGFb SMAD3 inh inconclusive.
`COC(=O)c1ccc(CN2CCOc3ccc(CN4CCC(O)(c5cccnc5)CC4)cc3C2)cc1` gave TDP1 cell CPT -3.2%[9.04 µM] and TDP1 cell noCPT inconclusive.
O=C(Nc1ccccc1C(F)(F)F)N1CCCCCC1 was read as TDP1 block 6.6%, IL-1B inflam inh 21.7, TDP1 cell CPT -4.2%, HepG2 tox 4.1%, TDP1 cell noCPT -6.3% and TGFb SMAD3 inh -3.8%.

Screens from PubChem.
